Reference: PubChem BioAssay (NCI)
The panel holds about 83,000 compounds, 20% with a hit somewhere; the sample as a whole holds those more often.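 Negative percent growth values reflect cell death: -40 means 40% of the cells present at the start died, and -100 means all died.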 A number with no mark means an inactive call. Activity calls are given as the source filed them. Rule for the calls: active = growth percent below 10; inactive = the rest.

test system: NCI-H23 lung; assay: NCI-60 one-dose screen, 48 h (100 = growth as untreated, 0 = no growth, -100 = all killed); details: 10 µM unless noted

Row | Compound | growth
1 | Cc1nn(-c2ccccc2)c(N2CCCCC2)c1/C=N/NC(=O)Cn1c(=O)sc2ccccc21 | 82.6%
2 | CN(C)c1ccc(C(=NO)c2ccc(N(C)C)cc2)cc1 | 47.3%
3 | Clc1ccc(-c2nc(-c3c[nH]c4ncccc34)cs2)cc1 | 35% [100 µM]
4 | COc1ccc(C(c2cc(OC)c(OC)c(OC)c2)N2CCCC2)cc1 (configuration not stated) | 85.3%
5 | COc1cccc(C(=O)OCC(O)C(=O)NC23CC4CC(CC(C4)C2)C3)c1 (configuration not stated) | 102%
6 | C=CC(=O)N1CCN(c2ccc3cccc(NC(=O)c4cnc(C)cn4)c3n2)CC1 | 66.7%
7 | CCOC(=O)c1c(C)c2c(n1C)CSc1cc(S(=O)(=O)c3ccccc3)c(=O)[nH]c1-2 | 21.7% [100 µM]
8 | CCCCCCCCNc1cc2c3c(c1)CCCN3CCC2 | -9.97% (active)
9 | COc1ccc(OC)c(-c2cn3nc(-c4c[nH]c5ccc(Br)cc45)sc3n2)c1 | 25%
10 | CS(=O)(=O)Nc1cc(-c2ccc3ncnc(Nc4ccc5c(cnn5Cc5cccnc5)c4)c3c2)cnc1Cl | 55.8%
11 | C=CCN=C(N)SCCCCCCSC(N)=NCC=C | 105%
12 | COc1cc(C2C3=C(COC3=O)N(CCO)c3cc4c(cc32)OCCO4)cc(OC)c1OC (configuration not stated) | 14.5%
13 | COc1ccc2[nH]cc(-c3nc(-c4cn(C)c5ccncc45)cs3)c2c1 | 93.9%
14 | COc1cccc(NC(=O)c2cccc(C3CCc4c(cc(OC)c(OC)c4OC)O3)c2)c1 (configuration not stated) | 73.9%
15 | Cn1c(O)c(C(/C=C/c2ccccc2)=Nc2ccccc2N)c(=O)n(C)c1=O | 94.2%
16 | CC1=C(C(=O)n2c3ccccc3c3ccccc32)C(c2cccc([N+](=O)[O-])c2)C(C(=O)n2c3ccccc3c3ccccc32)=C(C)N1 | 91.9%
17 | O=C(O)c1cn(C2CC2)c2cc(N3CCN(C(=O)N/N=C/c4ccccc4)CC3)c(F)cc2c1=O | 97.1%
18 | CC1(C)CCC(S(=O)(=O)c2ccc3c(c2)/C(=N\O)c2cc(S(=O)(=O)N4CCN(c5ccc(F)cc5O)CC4)ccc2-3)CC1 | -76.8% (active)
19 | Cc1ccc(C)n1/C=C/n1c(C)ccc1C | 94.7%
20 | CCOC(=O)C(=Cc1cccc(C#N)c1)C(=O)OCC | 68.4%
21 | COc1cc(-c2nc(NC(C)=O)sc2-c2ccnc(NCCNS(=O)(=O)c3ccccc3)n2)ccc1Cl | 63.4%
22 | CCN1CCN(CC(=O)Nc2nc3ccc(NCc4ccc(Br)cc4)cc3s2)CC1 | 70.4%
23 | C/C(=N\Nc1nc(C)cs1)c1cc2ccccc2o1 | 86.9%
24 | COc1ccccc1-n1c(-c2cc(O)ccc2C)cn2c3c(=O)[nH]c(=O)n(C)c3nc12 | 90.6%
25 | N#C/C(=C\c1ccc(Br)cc1)c1cc2ccccc2[nH]1 | 92.1%
26 | COc1ccc(C2=C/C(=C\c3ccc(Cl)cc3)C(=O)N2/N=C/c2ccc(Cl)cc2)cc1 | 103%
27 | CC(O)c1ncc(/C=C2\SC(=S)N(Cc3ccccc3)C2=O)s1 (configuration not stated) | 103%
